An excerpt weighted towards active compounds, which were near 1.4% of everything screened.
Polio RdRp inh – inhibitors of poliovirus RNA polymerase binding and polymerization. P03300. poliovirus polymerase elongation, fluorescence polarization; stronger effect = lower value. % elongation, % (compound at 16.7 µg/mL). 0.66% of 150,000 active. AID 588519; in the data active = % elongation below about 90%
Target sequence (P03300 1749-2209 limits assumed): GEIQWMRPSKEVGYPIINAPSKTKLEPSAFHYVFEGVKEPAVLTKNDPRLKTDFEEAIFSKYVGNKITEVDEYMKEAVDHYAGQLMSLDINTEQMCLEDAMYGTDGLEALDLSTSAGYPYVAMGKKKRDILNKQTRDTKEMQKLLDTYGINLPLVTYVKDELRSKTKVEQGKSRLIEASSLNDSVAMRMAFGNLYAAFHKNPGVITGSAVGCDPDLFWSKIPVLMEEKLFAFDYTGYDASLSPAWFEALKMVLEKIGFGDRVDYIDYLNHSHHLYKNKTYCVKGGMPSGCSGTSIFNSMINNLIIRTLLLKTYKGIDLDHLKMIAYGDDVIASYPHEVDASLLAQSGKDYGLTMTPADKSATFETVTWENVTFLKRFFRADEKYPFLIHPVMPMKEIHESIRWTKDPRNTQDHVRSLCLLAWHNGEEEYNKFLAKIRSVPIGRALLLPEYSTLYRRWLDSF
MbtI inh – inhibitors of Mycobacterium tuberculosis siderophore enzyme MbtI; purified MbtI enzyme, fluorescence intensity read-out; inhibition, % (test concentration not listed); P9WFX0; 0.89% of 100,000 active; in the data active = inhibition mostly above about 56%, no sharp cut-off; inactive = mostly below about 77%
AID504770 – growth inhibitors of E. coli YBA685 in a screen for V. cholerae RctB (chromosome II replication) inhibitors. E. coli YBA685 rctB-dependent plasmid, OD600 growth, 3 h; stronger effect = lower value. AID 504770. z-score (test concentration not listed). 0.27% of 130,000 active; in the data active = z-score below about -2, passing the limit was not always enough
MenB inh – inhibitors of Mycobacterium tuberculosis MenB enzyme. P9WNP5. MenB enzyme assay, absorbance read-out. inhibition, % (concentration not given with the values). 0.43% of 100,000 active. AID 540299; in the data active = inhibition above about 21%, passing the limit was not always enough
Hits are given with their value; 0 = inactive; - = not tested or not shown; ! = not active in a repeat.

SMILES | Polio RdRp inh | MbtI inh | AID504770 | MenB inh
CN(CCC#N)CC1Cc2ccccc2O1 (stereo not given) | 0 | 0 | 0 | 44.5
CCOC(=O)C1CCN(c2c(C(=O)c3ccc(C)cc3)cnc3ccc(F)cc23)CC1 | 80.0 | - | - | -
CC(C)N(C)NC(=S)Nc1ccccc1 | 0 | 0 | 0 | 41
O=c1cc(NCCc2ccccc2)c2ccccc2o1 | 0 | 0 | 0 | 33
Cc1ccc2nc(C)cc(C(=O)O)c2c1 | 0 | 0 | 0 | 33
Cc1c(-c2ccnn2C(=O)Nc2ccccc2)cnn1-c1ccccc1 | - | - | 0 | -
O=C(CSC1=NCCc2ccccc21)c1ccc(-c2ccccc2)cc1 | 83.0 | 0 | 0 | 0
O=C(CCn1c(=O)sc2ccccc21)n1c(=O)sc2ccccc21 | 75 | - | 0 | 0
CSc1nc(-c2ccco2)nn1C(=O)c1ccccc1 | 0 | 0 | 0 | 0
Cc1ccc(S(=O)(=O)NCc2cccs2)cc1 | 0 | 0 | 0 | 0
Cc1cccc(NC(=O)CSc2nncc(=O)[nH]2)c1 | 0 | 57.8 | 0 | 0
CCOC(=O)c1c(N2C(=O)CCC2=O)sc2c1CCCC2 | - | - | 0 | -
COc1ccc(OC)c(CNC(=O)c2cc3c(-c4ccc(OC)c(OC)c4)nn(C)c3s2)c1 | 0 | - | - | -
O=C(Cc1coc2cc(O)ccc12)OCC(=O)c1ccc2[nH]c(=O)[nH]c2c1 | 72 | 0 | 0 | 0
Cc1ccc(-n2sc3ccccc3c2=O)cc1 | 0 | 101 | 0 | 0
CN(C)C(=O)CN1CCN(c2ccc(F)cc2)CC1 | 0 | 0 | 0 | 0
CC1=CC(=C2C(=O)NC(=O)NC2=O)C=C(C)N1c1ccccc1 | 0 | 0 | 0 | 0
CCOC(=O)c1c(NC(=O)c2ccccc2C)sc2c1CCCC2 | 84.0 | - | - | -
Cc1cccc(NC(=O)c2c(NC(=O)c3ccccc3)sc3c2CCC3)c1 | 0 | - | - | -
O=c1c(-c2ccc(I)cc2)[n+]([O-])c2ccccc2n1O | 0 | 0 | 0 | 0
CN1CCN(C(=O)c2ccccc2NC(=O)c2ccc(F)cc2)CC1 | 0 | - | 0 | 0
O=C(c1cccc(Br)c1)N(Cc1cccs1)Cc1cccs1 | 0 | 0 | 0 | 0
Cc1ccc2c(COC(=O)CCn3c(C)csc3=O)cc(=O)oc2c1 | 0 | 0 | 0 | 0
O=C(Cn1cc(SCc2ccc(C(F)(F)F)cc2)c2ccccc21)N1CCCCCC1 | 0 | - | - | -
CCN(C(=O)NC1(C(F)(F)F)Oc2ccc(Cl)cc2O1)C1CCCCC1 (stereo not given) | 0 | 70.9 | 0 | 0
SMILES | Polio RdRp inh | MbtI inh | AID504770 | MenB inh
CC1=C/C(=N\OC(=O)Cc2ccccc2)C(C)=CC1=O | 0 | 0 | 0 | 0
COc1ccc(-c2nn(C)c3sc(C(=O)NCCN(C)C)cc23)cc1OC | 60.0 | - | - | -
CC1CCN(Cc2ccc(NC(=O)Nc3cn(C)c(=O)c4ccccc34)cc2)CC1 | 0 | 0 | 0 | 0
CCN(CC)c1cc(-c2cccs2)nc(SCC(=O)c2cccs2)c1C#N | 77 | - | 0 | 0
O=C(CSc1n[nH]c(Cc2ccccc2)n1)NC1CCCCC1 | 0 | 0 | 0 | 0
Cc1cc(C)c2c(/N=N/N3CCCCCC3)[nH]nc2n1 | 0 | 0 | -3.95 | 0
COC(=O)c1cccc(C(=O)Nc2cccc3ccccc23)n1 | - | - | 0 | -
CCN(CC)N=Nc1ccc(NC(C)=O)cc1 | 0 | 90 | 0 | 0
NCC1CCN(Cc2ccccc2)C1 (stereo not given) | 0 | 0 | 0 | 28.2
COc1ccc(CCN2COc3ccc4c5c(oc4c3C2)C(=O)c2ccccc2C5=O)cc1OC | 0 | 0 | 0 | 0
CCOC(=O)c1sc(N(C)C(C)=O)nc1C | 0 | 0 | 0 | 38.8
O=C(Nc1ccc2oc(-c3ccc(Cl)cc3Cl)nc2c1)c1ccc2c(c1)OCO2 | 0 | 0 | 0 | 0
COc1ccc(NC(=O)CSc2ccc3ccccc3n2)cc1 | 0 | - | 0 | 0
COc1ccc(C(C)=NNC(=O)c2cc(Br)ccc2O)c(OC)c1 | 0 | 0 | 0 | 0
CCOC(=O)c1c(NC(=O)c2cc(-c3ccc(Cl)cc3)on2)sc(C)c1C | 0 | - | - | -
CNc1ccccc1C(=O)OCC(=O)c1ccccc1 | 0 | 0 | -3.2 | 0
COC(=O)/C=C/S(=O)(=O)c1ccc2ccccc2c1 | 0 | 101 | 0 | 0
N/C(=N\O)c1ccccn1 | 0 | 0 | 0 | 0
Cn1c(=S)[nH]c2ccccc21 | 0 | 101 | 0 | 0
CCOC(=O)CN1CSC2=C(C#N)C(c3ccc(OC)cc3)CC(=O)N2C1 (stereo not given) | 0 | 0 | 0 | 0
COc1cc(/C=N/N=C(N)N)ccc1OC(=O)c1ccc(C)cc1 | 0 | 0 | -9.6 | 0
CN1C(=O)/C(=C/c2ccc(I)o2)C(=O)NC1=S | 0 | 83 | 0 | 0
Cc1ccc(S(=O)(=O)NC(C)C(=O)N2CCN(c3cccc(Cl)c3)CC2)cc1 (stereo not given) | 0 | 0 | 0 | 0
COc1cccc(C(=O)Nc2cc3cc(OC)ccc3oc2=O)c1 | 85 | - | - | -
O=C(/C=c1/[nH]c(=O)/c(=C/c2cccc(C(F)(F)F)c2)s1)c1ccco1 | 0 | 0 | 0 | 0
SMILES | Polio RdRp inh | MbtI inh | AID504770 | MenB inh
O=C(Nc1ccccc1)N1CCCCC1 | 0 | 0 | 0 | 0
CC(NC(=O)c1cc(=O)[nH]c2ccc(S(=O)(=O)N3CCOCC3)cc12)C12CC3CC(CC(C3)C1)C2 (stereo not given) | -9.0 | 0 | 0 | 0
O=c1oc2c3c(ccc2c2ccccc12)OCN(Cc1ccc(Cl)cc1)C3 | 88.0 | - | - | -
Cc1c(Cl)cccc1N1C(=O)C=CC1=O | 0 | 99 | -2.6 | -
O=C(Nc1nnc(C(F)(F)F)s1)c1ccccc1 | 0 | 91.5 | 0 | 0
COc1cc(OC)cc(C(=O)OCC(=O)c2cc3ccccc3o2)c1 | 0 | 0 | 0 | 0
O=C1CC(Sc2ccccn2)C(=O)N1c1ccccc1 (stereo not given) | - | - | 0 | -
CC(C)Oc1ccccc1CN | 0 | 0 | 0 | 32
O=C(CC1CCCCC1)NCC1CCCO1 (stereo not given) | 0 | 0 | 0 | 31
c1csc(-c2nnc3n2-c2ccccc2SC3)c1 | 0 | 0 | 0 | 0
CCc1cccc(NC(=O)C2COc3ccccc3O2)c1 (stereo not given) | 0 | 0 | 0 | 0
Cc1nn(-c2ccccc2)nc1CNS(=O)(=O)c1cccs1 | - | - | -3.3 | -
Nc1cccc2c1C(=O)N(C(=O)c1ccc3c(c1)S(=O)(=O)N=C1CCCCCN13)C2=O | 58 | 0 | 0 | 0
COc1ccc(C(=O)Nc2nccs2)c(F)c1 | 0 | 0 | -3 | 0
C=CCN1C(=O)/C(=C\c2ccccc2)SC1=S | 0 | 0 | 0 | 0
CCC1CCCCN1C(=O)CSc1cnc2ccccc2n1 (stereo not given) | 0 | 0 | 0 | 0
O=S(=O)(c1ccc(-n2cnnn2)cc1)N1CC=C(c2ccc(F)cc2)CC1 | 0 | 0 | 0 | 0
CSC(=NCc1ccc(-c2cccs2)s1)NC#N | - | - | 0 | -
COC(=O)c1c(-c2cccs2)csc1NC(=O)c1cc(OC)c(OC)c(OC)c1 | 73 | - | - | -
COC(=O)c1cc2nc(-c3ccc(F)cc3)cc(C(F)(F)F)n2n1 | 87.0 | - | 0 | 0
COc1cccc2c1Oc1nc(-c3ccccc3)nc(SCC(=O)N(C)c3ccccc3)c1C2 | 0 | 0 | 0 | 0
CCCCn1c(=S)[nH]c2ccccc21 | 0 | 0 | 0 | 0
COC(=O)c1c(C(F)(F)F)nc(C(F)F)c(C(=O)O)c1CC(C)C | 0 | 0 | 0 | 0
CSc1c[nH]n(-c2ccccc2)c(=O)c1=O | 0 | 78 | 0 | 0
O=C(CSc1nnc(-c2cc3ccccc3[nH]2)n1-c1ccccc1)N1CCNC1=O | 58.0 | 0 | 0 | 0
CCCCNC(=O)Sc1ccc2ccccc2c1 | 84 | 0 | 0 | 0
CCN1CSC(=S)N(Cc2ccccc2)C1 | 0 | 0 | -2.9 | 0
CCn1c(CSc2ncccn2)nc2cc(C(=O)O)ccc21 | 0 | 0 | 0 | 0
Cc1ccc(NC(=O)C(C)Sc2n[nH]c(-c3ccccc3O)n2)cc1 (stereo not given) | 0 | 0 | 0 | 0

Source: PubChem BioAssay
